# HepG2 tox = counter-screen for TGF-b inhibitors: cytotoxicity in HepG2 cells; hit rate 0.76% among 410,000; Potency, µM (series often up to 46.1 µM), for inactives: at the highest dose activity change, negative = cytotoxicity, most hits filed as cytotoxic; HepG2 CAGA-GFP viability, ATP luminescence, 18 h
#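 HepG2 CAGA-GFP cells (1000/well, DMEM with 1% FBS) received compound, then TGF-beta at 500 pg/mL final, and were incubated 18 hours at 37 degrees C. Viability was read by CellTiter-Glo luminescence. Media-only wells were set as complete cell-killing and DMSO as no toxicity.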
# S2 tox = cell viability loss in ATXN counter-screen | Potency, µM (highest dose often 56.7 µM), usual class: cytotoxic | hit rate 0.49% among 400,000 | S2 cells (HEK-293 line with an ATXN2-luciferase reporter) viability, CellTiter-Fluor protease fluorescence, 24 h; further: nearly all actives have a fitted effect of over 40% in size
# ATXN2 expr inh = ATXN2 expression inhibition. HEK-293 ATXN2-luciferase reporter, luminescence, 24 h. Potency, µM (top dose mostly 57 µM), for inactives: at the highest dose activity change, negative = inhibition, most hits filed as inhibitors. hit rate 0.72% among 360,000; further: on the % scale 0 is the no-effect control and ±100 the full control effect; nearly all actives have a fitted effect of over 55% in size
#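 qHTS (up to 57 uM final) was run with 24 h compound exposure of reporter cells at 37 °C. Each well was multiplexed: SteadyGlo luminescence measured ATXN2-luciferase expression after a fluorogenic Gly-Phe-AFC viability readout (25 uM final).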
# DT40 TDP1 CPT = growth inhibition of DT40 Tdp1-/-;hTDP1 cells with camptothecin (screen for TDP1 inhibitors); hit rate 12% among 420,000; chicken DT40 Tdp1-/-;hTDP1 cells + 20 nM CPT, ATP luminescence, 48 h; Potency, µM (titrated, usually from 46.2 µM), for inactives: top-dose activity change, negative = growth inhibition, hits mostly inhibitors; further: on the % scale 0 is the no-effect control and ±100 the full control effect; nearly all actives have a fitted effect of over 55% in size
#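 Cell growth measured by CellTiter-Glo luminescence after a minimum 48 h, 37 C compound exposure with 20 nM CPT in Tdp1-knockout DT40 cells stably expressing hTDP1, seeded 400/well; qHTS titration format.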
# DT40 TDP1 no CPT = qHTS for Inhibitors of human tyrosyl-DNA phosphodiesterase 1 (TDP1): qHTS in cells in absence of CPT | DT40 Tdp1-/- hTDP1 cells, no CPT, ATP luminescence, 48 h | Potency, µM (series often up to 46.2 µM), for the others: at the highest dose activity change, negative = growth inhibition, usual class: inhibitors | hit rate 15% among 420,000; further: on the % scale 0 is the no-effect control and ±100 the full control effect; nearly all actives have a fitted effect of over 55% in size
#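 Growth of hTDP1-complemented DT40 Tdp1-knockout cells is measured by ATP luminescence after at least 48 hr compound exposure at 37 °C, with DMSO substituting for the 20 nM CPT used in the parallel screen.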
# TGFb inhibitor = inhibitors of TGF-b signaling; hit rate 1.2% among 410,000; Potency, µM (titrated, usually from 46.1 µM), without a hit: top-dose activity, negative = inhibition, usual class: inhibitors; HepG2 CAGA-GFP TGF-b/SMAD3 reporter, GFP fluorescence, 18 h; TGF-beta stimulated, 500 pg/mL final; further: on the % scale 0 is the no-effect control and ±100 the full control effect; nearly all actives have a fitted effect of over 65% in size
#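 TGF-beta reporter screen: HEPG2 CAGA-GFP, 1% FBS, 500 pg/mL TGF-beta final, 18 h; per-cell GFP summed per well; curves fitted and categorized by class.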
# Starred values were filed as active, the others as inactive; i = inactive; ? = inconclusive; . = no result given. Hits are enriched below; roughly 17% of the tested compounds scored in any of these assays. The call rests on the fitted dose curve; in most records, active means well fitted curve in the direction sought with a large enough effect; inconclusive means small, poorly fitted or top-dose-only effect, or another doubt; inactive means no such curve, though single readings can be large; an effect the other way counts as inactive or inconclusive. Potency means the concentration at half of the fitted maximal effect.
SMILES,HepG2 tox,S2 tox,ATXN2 expr inh,DT40 TDP1 CPT,DT40 TDP1 no CPT,TGFb inhibitor
O=C1NC[C@H](CCCCN2C[C@H](Cc3ccccc3)N(CCC3CCCCC3)C(=O)C2=O)N(Cc2ccccc2)C1=O,.,i,13%,?,?,.
N#Cc1ccccc1NC(=O)C(=O)NCC(c1cccnc1)N1CCc2ccccc2C1 (centres undefined),-14%,.,.,?,?,-7%
CCCCOCCCNC(=O)C[C@@H]1C[C@@]2(C(=O)OC)CC(C)(C)CC=C2N(Cc2ccc3c(c2)OCO3)C1=O,.,.,.,?,21µM*,.
CCCC(=O)NC(c1ccc(N(C)C)cc1)c1c(O)ccc2ccccc12 (centres undefined),10%,i,9%,7%,8%,-1%
CC(NC(=O)CNC(=O)C(Cc1ccccc1)NC(=O)OCc1ccccc1)C(N)=O (centres undefined),1%,.,.,-12%,0%,?
N#Cc1nc(N)nc(N2CCCCC2)n1,0%,.,.,?,?,?
Cc1ccccc1CSc1nnc(-c2ccncc2)n1C,0%,i,-6%,12%,8%,-1%
O=C(CSc1nnnn1C1CCCC1)NCCc1ccccc1,-5%,i,25%,-1%,-12%,-27%
Cc1cccc(NC(=O)C(Cc2ccccc2)n2cccc2)c1 (centres undefined),-32%,i,.,?,?,?
O=C(Nc1ccc(S(=O)(=O)N2CCCC2)cc1)c1c(F)cccc1F,-7%,i,-11%,-8%,-4%,-8%
CCN1CCN(S(=O)(=O)c2ccc(Cl)c(C(=O)Nc3nnc(CC(C)C)s3)c2)CC1,-12%,i,-1%,23µM*,?,2%
Cn1c(SCC(=O)NCCC2=CCCCC2)nnc1C(F)(F)F,-29%,i,.,-2%,-2%,-15%
COc1ccc(-n2c(=O)c3ccccc3n(Cc3cccc(C)c3)c2=O)cc1OC,-2%,i,-9%,-2%,-22%,-17%
Cc1[nH]c(C)c(S(=O)(=O)N2CCN(c3ccccc3F)CC2)c1C(=O)N1CCCCC1,-19%,i,10%,?,-19%,-2%
CCN(C(=O)COC(=O)c1cccc(S(=O)(=O)NCc2ccccc2)c1)c1ccccc1,-2%,i,1%,?,?,10%
CC(=O)c1ccc(NC(=O)c2ccc3nc(-c4ccco4)c(-c4ccco4)nc3c2)cc1,-51%,?,?,?,?,-24%
Fc1ccc2c(c1)Sc1ccc(Cl)cc1CC2N1CCN(CCC2OCCO2)CC1 (centres undefined),-36%,i,-26%,?,18µM*,?
CCOC(=O)c1c(-c2ccccc2)oc2ccc(N(C(C)=O)S(=O)(=O)c3ccc(C)cc3)cc12,0%,?,11%,8.2µM*,10µM*,1%
COc1ccc(OCCn2c(C)nc3cc(C)c(C)cc32)cc1,-45%,?,?,15µM*,21µM*,?
c1ccc(Cn2c(NCc3ccco3)nc3ccccc32)cc1,-4%,i,-2%,?,18µM*,-5%
Cc1ccccc1NC(=O)c1c(C)oc2ccc(O)c(CN3CCCC(C)C3)c12 (centres undefined),-34%,?,-32%,10µM*,21µM*,?
COc1ccc(N2CC(NC(=O)c3ccc(Br)o3)CC2=O)cc1 (centres undefined),-15%,.,.,-17%,-22%,-17%
CC1CCN(CC(=O)Nc2ccc(S(=O)(=O)N3C(C)CCCC3C)cc2)CC1 (centres undefined),-2%,i,-18%,?,15µM*,0%
O=C1CCC2CN3CCc4c([nH]c5ccccc45)C3CC2C1 (centres undefined),-21%,i,.,?,21µM*,36%
CN(CCCNC(=O)CSc1cc(=O)n(C)c2cc(Cl)ccc12)Cc1ccccc1,-42%,?,-28%,?,-19%,?
SMILES,HepG2 tox,S2 tox,ATXN2 expr inh,DT40 TDP1 CPT,DT40 TDP1 no CPT,TGFb inhibitor
O=C(NC1CCCCC1)c1cccc2c(-c3ccc(F)c(F)c3)coc12,-21%,i,1%,?,?,-22%
CCCCn1c(SCc2nc3ccccc3s2)nc2ccccc2c1=O,0%,i,-14%,21µM*,8.2µM*,-7%
Cc1nc(N2CCc3ccccc3C2)[nH]c(=O)c1Cc1ccccc1,5%,i,8%,-2%,-11%,13%
Cc1cc(Nc2ccc(Cl)cc2C)nc(-n2nc(C)cc2C)n1,-31%,.,.,5.2µM*,1.6µM*,-7%
Cc1nc(-c2ccc(-n3nncc3-c3ccco3)cc2)cs1,0%,i,14%,-8%,-16%,-21%
Cc1ccc(-c2nc(S(=O)(=O)c3ccc(C)cc3)c(N3CCN(c4ccccc4)CC3)o2)cc1,-31%,i,10%,-13%,?,3%
COc1ccc(Cl)cc1-c1nc(-c2ccc(NC(=O)c3ccncc3)cc2)no1,-38%,i,2%,?,10µM*,-17%
COc1ccc(CCn2c(-c3ccco3)nc3ccccc3c2=O)cc1OC,-28%,?,-15%,2.6µM*,2.6µM*,-9%
COc1ccc(S(=O)(=O)N(CCc2ccccc2)CC(=O)NCc2ccc(C)cc2)cc1,-9%,?,-22%,?,21µM*,?
CCOc1cccc(C(=O)Nc2ccc(N3CCCC3)cc2)c1,0%,i,16%,-19%,16µM*,0%
Cc1ccc(-n2c(SCC(=O)N/N=C/c3c(C)nn(-c4ccccc4)c3C)nc3ccccc3c2=O)cc1,-39%,?,-23%,21µM*,?,?
CCOC(=O)C1(C)CCN1C(=O)c1cc(OC)ccc1Br (centres undefined),8%,i,8%,?,?,12%
O=C(c1ccc(-n2cccc2)cc1)N1CCN(Cc2ccccc2)CC1,-24%,.,.,?,?,0%

# Compound activity (PubChem)
